Entries with a potency or affinity are not part of this list. Active and inactive are the calls of the source. How the calls were made is not given here.
Molecular target: Large T antigen (Simian virus 40) (UniProt P03070)
Assay: inhibition of TAg ATP hydrolysis – biochemical, ADP-Hunter detection, purified TAg, synthesized compounds, set 3, SAR follow-up (AID 485288)
Settings: purified TAg ATPase, ADP-Hunter fluorescence; series mostly up to 100 µM

Large T antigen (Simian virus 40), sequence (P03070 whole entry, looked up): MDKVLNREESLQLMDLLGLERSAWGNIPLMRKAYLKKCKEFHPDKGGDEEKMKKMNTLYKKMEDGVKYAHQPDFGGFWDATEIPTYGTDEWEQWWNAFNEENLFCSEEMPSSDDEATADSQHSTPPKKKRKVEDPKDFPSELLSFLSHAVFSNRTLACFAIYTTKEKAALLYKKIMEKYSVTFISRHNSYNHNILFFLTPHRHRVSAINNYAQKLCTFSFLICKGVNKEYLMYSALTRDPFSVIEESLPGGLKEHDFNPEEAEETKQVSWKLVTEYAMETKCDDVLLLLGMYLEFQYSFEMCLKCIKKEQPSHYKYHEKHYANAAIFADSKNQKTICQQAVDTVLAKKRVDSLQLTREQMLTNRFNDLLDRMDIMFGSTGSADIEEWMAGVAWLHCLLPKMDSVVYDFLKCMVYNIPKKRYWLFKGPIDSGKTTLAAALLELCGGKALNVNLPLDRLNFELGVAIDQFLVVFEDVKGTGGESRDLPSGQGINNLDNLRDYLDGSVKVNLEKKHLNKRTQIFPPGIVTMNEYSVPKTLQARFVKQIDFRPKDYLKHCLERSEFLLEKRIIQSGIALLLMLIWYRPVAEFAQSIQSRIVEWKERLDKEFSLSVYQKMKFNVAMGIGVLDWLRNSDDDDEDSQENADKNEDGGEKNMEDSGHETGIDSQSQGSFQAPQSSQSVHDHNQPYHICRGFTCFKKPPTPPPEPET

Row | SMILES | outcome
1 | Cc1cc(C(C)(C)c2ccc(O)c(C)c2)ccc1O | inactive
2 | CC(C)(c1ccccc1)c1ccc(O)cc1 | inactive
